# Measured values taken from PubChem BioAssay AID753 (Emory University Molecular Libraries Screening Center, 2007).
# The other results are listed elsewhere or left out. Inconclusive results are not listed. Unmarked numbers belong to inactive results.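 Rule for the calls: active = percent of control activity at or below 60%; inconclusive = HPLC trace unusable from injection failure or solvent front hiding peaks; inactive = the rest, plus ubiquitin peak ratio over a set limit.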
# Molecular target: Ubiquitin carboxyl-terminal hydrolase BAP1 (Homo sapiens) (UniProt Q92560)
# Experiment: BAP1 ubiquitin ester hydrolysis inhibition – biochemical, Ub-ethyl ester substrate, HPLC readout, orthogonal assay, confirmation (AID 753)
# Details: purified BAP1, Ub-ethyl ester hydrolysis, at 20 µM, active compounds read low
# Chain of Ubiquitin carboxyl-terminal hydrolase BAP1 (Homo sapiens) (Q92560 whole entry, looked up): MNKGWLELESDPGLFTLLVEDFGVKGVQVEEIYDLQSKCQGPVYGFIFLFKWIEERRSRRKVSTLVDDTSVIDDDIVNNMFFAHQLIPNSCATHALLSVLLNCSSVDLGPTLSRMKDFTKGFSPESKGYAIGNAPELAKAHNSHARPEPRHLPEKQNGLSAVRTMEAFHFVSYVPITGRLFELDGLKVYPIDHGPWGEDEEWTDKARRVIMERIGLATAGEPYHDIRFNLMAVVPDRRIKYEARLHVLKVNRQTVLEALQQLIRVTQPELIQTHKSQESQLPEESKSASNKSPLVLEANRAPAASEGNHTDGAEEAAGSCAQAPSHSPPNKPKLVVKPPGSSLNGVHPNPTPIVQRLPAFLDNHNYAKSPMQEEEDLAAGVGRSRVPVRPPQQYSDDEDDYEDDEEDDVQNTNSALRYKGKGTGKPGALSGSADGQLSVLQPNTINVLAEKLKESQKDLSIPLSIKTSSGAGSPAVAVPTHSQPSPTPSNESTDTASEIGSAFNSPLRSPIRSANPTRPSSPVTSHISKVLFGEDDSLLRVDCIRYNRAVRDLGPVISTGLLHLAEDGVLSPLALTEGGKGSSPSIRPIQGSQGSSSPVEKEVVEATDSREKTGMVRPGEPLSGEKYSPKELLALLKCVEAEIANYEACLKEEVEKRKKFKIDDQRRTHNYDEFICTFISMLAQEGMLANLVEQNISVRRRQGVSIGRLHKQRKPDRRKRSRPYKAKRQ
compound,measurement,value
CCCCCn1c(=O)c(C(=O)NCc2ccccn2)c(O)c2ccccc21,% of control activity,112%
